RecA intein inh = Mtb RecA intein splicing inhibitors, primary screen, biochemical, fluorescence, HTS. AID 2221, 2009. actives 0.75% (n = 290,000). inhibition, % (no concentration beside the values). cell-free RecA intein splicing; in the data active means inhibition above about 30%; inconclusive means no clear call, values can overlap the other calls;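 further: 0% = vehicle wells and 100% = reference inhibitor control wells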
Rv3671c inh = Rv3671c serine protease inhibitors, primary screen, biochemical, fluorescence polarization, M. tuberculosis H37Rv. inhibition, % at 5.96 µM. actives 0.048% (n = 320,000); in the data active means inhibition above about 38%;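 further: extracellular domain of Rv3671c used as enzyme; 0% = enzyme with DMSO and 100% = no enzyme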
Target sequence (P9WHR9 whole entry, looked up, the tested form may be a part): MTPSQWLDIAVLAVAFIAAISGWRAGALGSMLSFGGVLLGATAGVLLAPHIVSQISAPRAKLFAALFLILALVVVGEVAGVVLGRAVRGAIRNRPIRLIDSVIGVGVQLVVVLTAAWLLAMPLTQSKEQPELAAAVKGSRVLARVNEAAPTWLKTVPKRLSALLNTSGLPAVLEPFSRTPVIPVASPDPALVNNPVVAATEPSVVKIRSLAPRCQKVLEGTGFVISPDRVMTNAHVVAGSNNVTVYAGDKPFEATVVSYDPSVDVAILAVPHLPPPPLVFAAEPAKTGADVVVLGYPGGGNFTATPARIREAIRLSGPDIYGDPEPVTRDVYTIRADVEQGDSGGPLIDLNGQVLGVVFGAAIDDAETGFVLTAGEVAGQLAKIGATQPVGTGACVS
CCHF vOTU inh-1 = CCHFV vOTU protease inhibitors, primary screen, biochemical, Pep-AMC substrate, fluorescence; inhibition, % at 11.5 µM; AID 651958, 2012; actives 0.55% (n = 370,000); further: 0% = vehicle wells with enzyme and 100% = no enzyme wells
Mtb bLac sens = beta-lactam sensitization of Mtb H37Rv, H37Rv | actives 0.27% (n = 330,000) | AID 434955, 2010 | inhibition, % at 25 µM | M. tuberculosis H37Rv growth with meropenem, percent inhibition; call rule not given here;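 further: growth measured after seven days incubation then overnight dye step; 0% = bacteria only wells and 100% = bacteria with antibiotic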
UGM FP inh = M. tuberculosis UGM enzyme inhibitors, primary screen, biochemical, fluorescence polarization, single point; UDP-galactopyranose mutase (Mycobacterium tuberculosis (strain ATCC 25618 / H37Rv)), …; purified UGM, fluorescence polarization probe displacement; inhibition, % at 10 µM; actives 0.06% (n = 320,000); AID 504406, 2011; in the data active means inhibition above about 10%, passing the limit was not always enough; inconclusive means no clear call, values can overlap the other calls
CCHF vOTU inh-2 = CCHFV vOTU protease inhibitors, confirmation, biochemical, Pep-AMC substrate, fluorescence | actives 17% (n = 1,900) | inhibition, % at 11.5 µM | shares compounds with CCHF vOTU inh-1 | Recombinant CCHFV vOTU
The depositor's hits bear a star; ? = inconclusive; . = no result shown. Sampled rows, rich in hits. Any-hit rate of the full collection: about 1.2%. Unless noted, no stated cut-off is given here; in the data, active means inhibition above about 30%; inactive means the rest.

SMILES | RecA intein inh | Rv3671c inh | CCHF vOTU inh-1 | Mtb bLac sens | UGM FP inh | CCHF vOTU inh-2
CC(C)C(N)c1csc(Nc2ccc(C(=O)c3ccccc3)cc2)n1 (stereo unspecified) | . | . | 37* | . | . | -12
COC[C@H]1CCCN1c1ccc2c(c1)O[C@H](C)CCN(C1CC1)S2(=O)=O | . | . | -6 | . | . | .
O=C1Nc2ccccc2N=C(c2ccc3c(c2)OCO3)C1N(C(=O)c1ccc2ccccc2c1)C1CC1 (stereo unspecified) | . | . | 32* | . | . | -5
OCCN1CCCC12CCC(c1ccccc1)CC2 (stereo unspecified) | . | . | -1 | . | . | .
COc1cc(C(=O)Nc2cc3c4c(c2)CC(=O)N4CCC3)cc(OC)c1OC | 23 | 3 | 34* | -8 | -1 | -10
O=C(C1CCCCC1)N1CCC(c2nc3ccccc3[nH]2)CC1 | 0 | 1 | -13 | -5 | 2 | .
Clc1ccc(CN2CCN(N=Cc3ccncc3)CC2)cc1 | . | . | -5 | . | . | .
C[C@@H]1C(=O)N2N=Cc3cc4ccccc4cc3[C@H]2N2N=Cc3cc4ccccc4cc3[C@@H]12 | . | . | 22 | . | . | .
O=C(CSc1nnc(-c2ccccc2)n1-c1ccc(Cl)cc1)c1ccc(Cl)cc1 | . | . | 5 | . | . | .
CSc1nc(O)c(Nc2ccccc2)c(=O)[nH]1 | . | . | -21 | . | . | .
O=C(NCCN1CCC2(CC1)C(=O)NCN2c1ccccc1)c1ccc(F)cc1 | . | . | -8 | . | . | .
COc1ccc(N2C(=O)C(Cl)=C(Nc3ccccc3OC)C2=O)cc1 | 0 | 6 | 36* | 3 | 0 | -5
O=C1OC(Nc2cc(Br)cc3cccnc23)c2ccccc21 (stereo unspecified) | -7 | -79 | 111* | 3 | 1 | 100*
CCN(CC)CCCNC(=O)CSc1nc2cccnc2n1C | . | . | -3 | . | . | .
COc1ccc(NC(=O)NC(C)(C(F)(F)F)C(F)(F)F)cc1 | 1 | -1 | 1 | 75 | . | .
CC(=O)Nc1ccc(NC(=O)C/C(C)=N/NC(=O)C(=O)N2CCCC2)cc1 | 25 | 7 | -11 | -8 | 0 | .
Cc1ccc(S(=O)(=O)Nc2cc(Cl)c(O)c3ncccc23)cc1 | 0 | -19 | 30* | 3 | 3 | -3
CCOC(=O)c1c(C)oc2c1c(C=NCc1ccccn1)c(O)c1ccccc12 | . | . | 63* | . | . | 24
CC(C)(C)c1ccc(C(=O)Nc2cccc([N+](=O)[O-])c2)cc1 | 10 | -13 | -2 | -3 | 2 | .
COc1ccc(N[C@@H]2CCN3C(=O)c4ccccc4[C@@H]3C[C@H]2O)cc1 | . | . | 14 | . | . | .
O=C(/C=C/c1ccccc1)Nc1cc(NC(=O)/C=C/c2ccccc2)cc(C(=O)O)c1 | 4 | . | 36* | 10 | 7 | 8
CN1CCN(S(=O)(=O)c2cccc(C(=O)N(Cc3nnc(-c4ccc(Cl)cc4)o3)C3CC3)c2)CC1 | 0 | 2 | 34* | 5 | -3 | -13
COC(=O)[C@]1(CNC(=O)C(C)(C)C)CC(=O)N(C)[C@@H]1c1ccccc1 | . | . | 1 | . | . | .
CCOC(=O)[C@]12CCCC=C1N(Cc1ccc(Cl)cc1Cl)C(=O)[C@H](CC(=O)NCCCCc1ccccc1)C2 | . | . | 20 | . | . | .
COC(=O)Cc1[nH]nc2c1C(c1cccc(OC)c1OC)C(C#N)=C(N)O2 (stereo unspecified) | . | 6 | -9 | -8 | 2 | .
SMILES | RecA intein inh | Rv3671c inh | CCHF vOTU inh-1 | Mtb bLac sens | UGM FP inh | CCHF vOTU inh-2
O=C(COC(=O)C1CCN(c2ccc(C(F)(F)F)cn2)CC1)NCc1ccccc1 | . | 1 | 35* | -3 | 1 | -2
O=C(c1cccs1)N1CC[C@H]2[C@H](CCCN2Cc2ccc(F)cc2)C1 | . | . | -7 | . | . | .
CCCCCCCC/C=C\CCCCCCCC(=O)NCCc1ccc(O)c(O)c1 | . | -7 | 30* | 7 | -3 | 27
CCOC(=O)Nc1sc(NS(=O)(=O)c2ccc(C)cc2)nc1C | 6 | 4 | 30* | 9 | 1 | -10
Cc1ccccc1N=C1c2ccccc2C(=O)C1[N+](=O)[O-] (stereo unspecified) | 1 | 2 | 34* | 16 | 3 | 7
COc1cc(C2Nc3cccc4cccc(c34)N2)ccc1O | 14 | 4 | 41* | -1 | 1 | 24
Cc1noc(C)c1COC(=O)CN(C)S(=O)(=O)c1ccc(Cl)cc1 | -1 | 8 | -5 | -4 | 0 | .
CC1(C)CC1C(=O)Nc1ccc([N+](=O)[O-])cc1Br (stereo unspecified) | 4 | -8 | 14 | -5 | 0 | .
CCCCNS(=O)(=O)/C=C/c1ccccc1CCNC(=O)OC(C)(C)C | . | . | 1 | . | . | .
Cc1ccc(SC2=C(Sc3ccc(C)cc3)C(=O)c3ccccc3C2=O)cc1 | 12 | -20 | -1 | -2 | 0 | .
COc1ccc(OCC(=O)Nc2ccc(C(=O)Nc3ccccc3C(=O)O)cc2)cc1 | 1 | -30 | 29 | 3 | 2 | .
OC(c1ccccc1)(c1ccccc1)C1CCN(CCCOc2cccc(Cl)c2)CC1 | . | . | 37* | . | . | -1
OCC1OC(C(N=Nc2ccccc2)=NNc2ccccc2)C(O)C1O (stereo unspecified) | . | . | 31* | . | . | -16
CC(=O)O[C@@H]1C=C[C@@H](C#Cc2ccc(C(C)(C)C)cc2)O[C@@H]1COC(=O)Nc1ccccc1 | . | . | 34* | . | . | -8
NC(=S)NN=Cc1nccc2c(N)cccc12 | . | . | 64* | . | . | 28
Cc1cccc(N2C(=O)CC(N3CCOCC3)C2=O)c1 (stereo unspecified) | -3 | -2 | 1 | 0 | 4 | .
Cc1cccc(C(O)c2ncc(-c3cccc(C(F)(F)F)c3)[nH]2)c1C (stereo unspecified) | . | . | 44* | . | . | -10
O=C(COc1ccc2ccccc2c1)Nc1cccc(C(=O)Nc2ccccc2C(=O)O)c1 | 6 | -97 | 34* | 81 | 3 | 24
COc1ccc(CCC[C@H](CCC(=O)N(c2ccccc2)c2ccccc2)CCc2ccccc2)cc1 | . | . | 6 | . | . | .
CN(C)N1C(N)=C(C#N)C(c2ccc(F)cc2)C2=C1CC(C)(C)CC2=O (stereo unspecified) | -2 | 4 | 30* | -3 | -1 | -19
